In this test the test system is HL-60(TB) leukemia. Description: NCI-60 one-dose screen, 48 h (100 = growth as untreated, 0 = no growth, -100 = all killed). The settings on record: 10 µM unless noted.

Structures are written as SMILES. Where “and” joins values, the source holds several entries; their conditions need not be identical. Identical values can stand only once. This is part of a sample that, as a whole, favours compounds with a hit. Of some 83,000 tested, about 20% had one in any assay.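 Cells were grown in 96-well plates and exposed to the test compound at a single concentration for 48 hours; results are reported as percent growth, with values below 10 considered active.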 Calls of active or inactive are those of the source.

For the compound `OC(c1ccccc1)C(NC(Cc1ccccc1)c1ccccc1)c1ccccc1` (stereo not drawn), the growth is 112% (inactive).

Regarding `O=C(Nc1cccc(Cl)c1)OCC(COC(=O)Nc1cccc(Cl)c1)(COC(=O)Nc1cccc(Cl)c1)[N+](=O)[O-]`, the growth was 45% (inactive).

`O=[N+]([O-])c1ccc(NC2CCCCC2)nc1`: the growth is 110% (inactive).

With `CC(C)(C)CC1(C)NC(=O)NC1=O` (stereo not drawn), the growth was 114% (inactive).

Turning to `C#CCOc1ccc2ncnc(Nc3cccc(NC(=O)C=C)c3)c2c1`, the growth is 63.1% (inactive).

Regarding `CC(C)(C)c1cc(-c2nc3ccc(N4CCN(S(C)(=O)=O)CC4)cc3[nH]2)cc(C(C)(C)C)c1O`, the growth was 90.2% (inactive).

Consider `COc1ccc2oc3cc(NCCN(C)C)ccc3c(=O)c2c1`, for which the growth is 22% (inactive).

Turning to `C#C[C@]1(O)CC[C@H]2[C@@H]3CC=C4c5nc(Nc6ccc(OC)cc6OC)sc5CC[C@]4(C)[C@H]3CC[C@@]21C`, the growth was 17.9% (inactive).

Turning to `CCCCCCCC12Cc3ccccc3C1=Nc1c(c3ccccc3n1C)C2=O` (stereo not drawn), the growth was 91.4% (inactive).

On to `O=C1OC(=O)C2C3CC(c4ccccc43)C12` (stereo not drawn), for which the growth is 112% (inactive).

In the case of `COc1ccccc1S(=O)(=O)Nc1ccc2c(c1)CN(C)C(=O)N2`, the growth was 21.9% (inactive).

For the compound `CC1CN(Cc2ccco2)C(=S)N(c2ccccc2)C1=O` (stereo not drawn), the growth was 61.3% (inactive).

Regarding `COc1cc(C(=O)N2CCN(c3ccccc3)CC2)c2ccccc2n1`, the growth is -1.74% (active).

Consider `COc1ccc(C2=NN(C(=O)c3cc(OC)c(OC)c(OC)c3)C(c3ccc(Cl)cc3)C2)cc1OC` (stereo not drawn), for which the growth was -54% (active).

Consider `COC(=O)c1cc(-c2ccc(C)cc2)n(C(=O)CSc2nc3sc(C(N)=O)c(C)c3c(=O)n2Cc2ccccc2)n1`, for which the growth is 106% (inactive).

As to `Cc1nc(N2CCOCC2)sc1S(N)(=O)=O`, the growth was 97.4% (inactive).

As for `O=[N+]([O-])c1ccc(NS(=O)(=O)c2ccccc2)c2ccccc12`, the growth is 21.2% (inactive).

With `COc1cc2c(c(OC)c1OC)CCC(c1cccc(C(=O)Nc3cccc(Cl)c3)c1)O2` (stereo not drawn), the growth is 82.7% (inactive).

Regarding `OCC(O)c1nc2ccc3[nH]ncc3c2c2c1CCCC2` (stereo not drawn), the growth was -16.9% (active).

Take `COC(=O)c1cc(-c2ccc(OC)cc2)[nH]c1N/N=C/c1c(Cl)cccc1Cl`: the growth is -44.9% (active).

For `COc1ccc2c(c1)CCCC21C(=O)Nc2ccccc21` (stereo not drawn), the growth was 88% (inactive).

Turning to `O=c1[nH]c2ccccc2n1C1CCN(CCOc2ccccc2)CC1`, the growth was 50% (inactive).

Regarding `NC(=O)CSSCC(N)=O`, the growth is 9.36% (active).

On to `COc1cc(/C=C\c2cc(/C=C\c3ccc(O)c(OC)c3)n(C(=O)Nc3ccc(C(F)(F)F)cc3)n2)ccc1O`, for which the growth was 15.2% (inactive).

Regarding `Nc1c2ccccc2nc2ccccc12`, the growth is 21% (inactive) and 9.95% (active) and 47.7% (inactive).

Consider `Cc1cc(=O)n(Nc2ccccc2)c(O)c1C#N`, for which the growth was 90.3% (inactive).

As for `O=S(=O)(NCCNc1cc(-c2cn(-c3ccccc3)nc2-c2cccc(O)c2)ccn1)c1ccc(Cl)cc1`, the growth was 15.3% (inactive).

With `CN(C)c1ccc(C(=C2C=CC(=[N+](C)C)C=C2)c2ccccc2Cl)cc1`, the growth is -48.7% (active) and 9.12% (active).

For `C/C(=N\NC(=O)c1ccncc1)c1ccccc1O`, the growth is 5.87% (active) and 2.85% (active).

As for `COc1ccc(-c2c(N)noc2-c2cc(OC)c3c(c2)OCCO3)cc1`, the growth was -30.8% (active).

`COc1cc(-c2cc(-c3nc4ccccc4[nH]3)[nH]n2)cc(OC)c1OC`: the growth is -22.9% (active).

In the case of `C1CN(SSN2CCOCC2)CCO1`, the growth is 35.6% [100 µM] (inactive).

With `O=C(Nc1ccc2cc3ccc(NC(=O)NC4CCCCC4)cc3nc2c1)NC1CCCCC1`, the growth was 99.3% (inactive).

For the compound `CCOC(=O)/C=C/c1ccc(C(=O)OCC)[nH]1`, the growth was 51.2% (inactive).

`CC(=O)Nc1ccc(S(N)(=O)=O)cc1`: the growth was 101% (inactive).

Regarding `CC(=O)c1cc2c(N)c(C(=O)Nc3cncc4ccccc34)sc2nc1C`, the growth is 91.6% (inactive).

As to `Cc1nn(-c2nc3ccccc3[nH]2)c2c1C(c1ccc(OCC(N)=O)cc1)CC(=O)N2` (stereo not drawn), the growth was 113% (inactive).

As for `CN(C)C(C(N)=O)c1ccc(Cl)cc1` (stereo not drawn), the growth is 89.6% (inactive).

For the origin of these results see PubChem BioAssay (NCI).
